Screens: PubChem, The Scripps Research Institute Molecular Screening Center
Shown are actives, neighbours in structure and some others; about 3.5% of the full set was active somewhere.
TEAD-YAP block = TEAD-YAP interaction inhibition; HEK-TIYL cells, TEAD-Gal4/YAP UAS-luciferase luminescence; inhibition, % at 9.12 µM; 640,000 tested, 1.4% active; AID 1259422; in the data active = inhibition above about 32%
FBW7 activator = human FBW7 E3 ligase activation, primary screen. Q969H0. AlphaScreen FBW7–phospho-cyclin E peptide binding, activator screen. normalized activity (activation), % at 26.1 µM. 650,000 tested, 0.13% active; in the data active = normalized activity above about 1.9%;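 note: purified mutant Fbw7 with reduced substrate affinity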
MITF primary = human MITF inhibition, primary screen. inhibition, % at 2.6 µM. O75030. 650,000 tested, 0.91% active. AID 1259374. AlphaScreen MITF homodimerization, bead proximity signal; in the data active = inhibition above about 50%
GPR151 ag = human GPR151 activation; activation, % at 11.2 µM; Q8TDV0; AID 1508602; PathHunter beta-arrestin GPR151 cells, luminescence; 650,000 tested, 1% active; in the data active = activation above about 4.9%
Target sequence (Q8TDV0 whole entry, looked up): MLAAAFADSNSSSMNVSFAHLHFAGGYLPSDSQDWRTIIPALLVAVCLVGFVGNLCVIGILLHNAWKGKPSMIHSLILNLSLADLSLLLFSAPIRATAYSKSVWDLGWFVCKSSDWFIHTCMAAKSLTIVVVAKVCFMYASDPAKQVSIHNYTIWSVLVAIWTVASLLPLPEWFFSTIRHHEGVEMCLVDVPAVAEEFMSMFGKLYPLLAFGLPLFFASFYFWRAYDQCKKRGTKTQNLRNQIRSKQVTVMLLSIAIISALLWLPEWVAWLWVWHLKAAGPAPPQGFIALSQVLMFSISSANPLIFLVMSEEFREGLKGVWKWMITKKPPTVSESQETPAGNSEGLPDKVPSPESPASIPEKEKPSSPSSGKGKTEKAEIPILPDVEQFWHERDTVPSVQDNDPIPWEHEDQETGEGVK
MITF confirm = confirmation of human MITF inhibitors; inhibition, % at 2.6 µM; AID 1259372; 4,700 tested, 16% active; shares compounds with MITF primary; AlphaScreen MITF homodimerization, biotin/His-MITF beads;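 active = inhibition above a cutoff derived from the DMSO control wells, cut at about 28% in these data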;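 note: inhibitors lower the bead chemiluminescence by keeping MITF from dimerizing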
AS interf DR = optically interferes with AlphaScreen signal in dose response. 480 tested, 6% active. shares compounds with MITF primary. AlphaScreen optical interference counterscreen, cell-free. IC50, µM. AID 1259373; call rule not given here
AS interf ctr = counter-screen: compounds optically interfering with AlphaScreen; shares compounds with MITF primary; LysRS AlphaScreen counterscreen, signal interference, triplicate; inhibition, % at 2.6 µM; 4,700 tested, 7.6% active;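 active = inhibition above a cutoff derived from the DMSO control wells, cut at about 30% in these data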
A number is an active result; . = inactive; / = not tested or not shown.

SMILES	TEAD-YAP block	FBW7 activator	MITF primary	GPR151 ag	MITF confirm	AS interf ctr	others
COC(=O)C1=C(C(=O)OC)C2c3ccccc3C=CN2C(C(=O)OC)=C1C(=O)OC (stereo not given)	.	.	51	.	51	.
CC(C)=CCCC1(C)C=Cc2c(O)c3c(c(CC=C(C)C)c2O1)OC12C(=CC4CC1C(C)(C)OC2(C/C=C(\C)C(N)=O)C4=O)C3=O (stereo not given)	37.7	.	.	.	/	/
Cc1ccc(C2=NCC(=O)Nc3c2oc2ccccc32)cc1	.	.	.	.	/	/
COc1ccc(CN2CCN(CCO)CC2)cc1Br	.	.	77.2	.	.	.
O=C(Oc1cccc2cccnc12)c1cccc(S(=O)(=O)N2CCCCCC2)c1	.	.	.	.	/	/
CCOC(=O)c1c(-c2ccccc2)n(Cc2ccccc2)c2ccc(OC(C)=O)cc12	.	.	.	.	/	/
O=[N+]([O-])c1cccc(CN2CCN(c3ccccc3)CC2)c1	.	.	.	.	/	/
CCOc1ccc(CN(CCc2ccc3c(c2)OCO3)Cc2ccc([N+](=O)[O-])cc2)cc1	.	.	54	.	.	.
CN1CCN(c2cc(N3CCNCC3)c([N+](=O)[O-])cc2F)CC1	.	.	.	.	/	/
O=c1cccc2n1CC1CC2CN(C(=S)NC2Cc3ccccc3C2)C1 (stereo not given)	.	.	.	.	/	/
CCOc1ccc(CN(CCc2ccc3c(c2)OCO3)Cc2ccc(Cl)cc2)cc1	.	.	.	.	/	/
C[C@H]1O[C@H](OC2[C@@H](O)[C@@H](O)C(O)[C@H](O)[C@H]2O)[C@@H](N)C[C@@H]1N=C(N)C(=O)O (stereo not given in full)	.	.	.	.	/	/
Cc1ccc(N2CCN(Cc3ccccc3[N+](=O)[O-])CC2)cc1	.	.	.	.	/	/
C[C@]12CC[C@H](O)C[C@H]1CC[C@@H]1[C@@H]2CC[C@]2(C)[C@@H](C3=CC(=O)OC3)CC[C@]12O	/	.	.	.	/	/
CC(C)N1CCN(C2CC3CCC2C3)CC1 (stereo not given)	.	.	60.5	.	.	.
CN1CCN(c2cccc3c2C(=O)c2ccccc2C3=O)CC1	37.4	.	.	.	/	/
Cc1ccc(C2N(c3ccccn3)C(=O)C3CCCN32)o1 (stereo not given)	.	.	.	.	/	/
COC(=O)c1[nH]cnc1C(=O)Nc1ccc(Cl)cc1C(=O)c1ccccc1	.	.	.	.	/	/
C[CH2][Hg][S]c1ccccc1C(=O)O	73.6	.	.	.	/	/
COc1cc2c(cc1OC)[C@@H]1C(=O)c3ccc4c(c3O[C@@H]1CO2)C[C@H](C(C)C)O4	68	.	.	.	/	/
COc1ccc(/C=C2\C(=O)NC(=S)N(c3ccccc3)C2=O)cc1	.	.	.	.	/	/
CCOc1c(/C=C/[N+](=O)[O-])cccc1OC	.	.	.	.	/	/
CC(C)N1CCN(Cc2ccccc2C(F)(F)F)CC1	.	.	61	.	.	.
CNc1ccccc1C(=O)O	.	.	.	.	/	/
CCN(CC)c1ccc(CNC(C)C(O)c2ccccc2)cc1 (stereo not given)	53.1	.	.	.	/	/
SMILES	TEAD-YAP block	FBW7 activator	MITF primary	GPR151 ag	MITF confirm	AS interf ctr	others
COc1cc(/C=C/c2nc3ccccc3c(=O)n2-c2ccccc2C)ccc1O	.	.	.	.	/	/
CC[C@@]1(O)C(=O)OCc2c1cc1n(c2=O)Cc2cc3ccccc3nc2-1	76	.	.	.	/	/
C=CCOC(=O)C1C2NC(=S)NC1(C)Oc1ccccc12 (stereo not given)	36	.	.	.	/	/
Nc1ncnc2c1ncn2[C@@H]1O[C@H](COP(=O)(O)CP(=O)(O)OP(=O)(O)O)[C@H](O)C1O (stereo not given in full)	.	.	.	.	/	/
CCN(CC)C(=O)c1ccc(NC(=O)CN2CCCCC2)cc1	.	.	.	.	/	/
CCOCCOC(=O)C1C2c3ccccc3C(c3ccccc32)C1C(=O)OCCOCC (stereo not given)	.	.	.	.	/	/
CC(C)CCn1c(=O)c(C(=O)NC(C)c2ccccc2)c(O)c2ccccc21 (stereo not given)	.	.	.	.	/	/
COc1cc(C)c(CN2CCN(CCO)CC2)cc1C	.	.	51.5	.	.	.
CC(C)N(C(=O)CCl)c1ccccc1	33.5	.	.	.	/	/
COc1cccc(N2CCN(Cc3cccc([N+](=O)[O-])c3)CC2)c1	.	.	51.3	.	.	.
CC[n+]1c(/C=C/N(C)c2ccccc2)sc2ccc(OC)cc21	79	.	.	.	/	/
COc1ccc(N2C(=O)NC(=O)/C(=C/c3ccc(Br)o3)C2=O)cc1	.	.	72.6	.	/	/
